# Dicer processing: human Dicer pre-microRNA cleavage inhibition. z-score at 25 µM. hit rate 6% among 47,000. cat-ELCCA pre-miR-21 Dicer processing, chemiluminescence; active compounds read high. AID 1347074. Q9UPY3; in the data active = z-score above about 3, passing the limit was not always enough;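 also: plate controls were vehicle for no effect and no enzyme for full effect; higher signal means more uncleaved substrate so more Dicer inhibition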
# Target sequence (Q9UPY3 whole entry, looked up): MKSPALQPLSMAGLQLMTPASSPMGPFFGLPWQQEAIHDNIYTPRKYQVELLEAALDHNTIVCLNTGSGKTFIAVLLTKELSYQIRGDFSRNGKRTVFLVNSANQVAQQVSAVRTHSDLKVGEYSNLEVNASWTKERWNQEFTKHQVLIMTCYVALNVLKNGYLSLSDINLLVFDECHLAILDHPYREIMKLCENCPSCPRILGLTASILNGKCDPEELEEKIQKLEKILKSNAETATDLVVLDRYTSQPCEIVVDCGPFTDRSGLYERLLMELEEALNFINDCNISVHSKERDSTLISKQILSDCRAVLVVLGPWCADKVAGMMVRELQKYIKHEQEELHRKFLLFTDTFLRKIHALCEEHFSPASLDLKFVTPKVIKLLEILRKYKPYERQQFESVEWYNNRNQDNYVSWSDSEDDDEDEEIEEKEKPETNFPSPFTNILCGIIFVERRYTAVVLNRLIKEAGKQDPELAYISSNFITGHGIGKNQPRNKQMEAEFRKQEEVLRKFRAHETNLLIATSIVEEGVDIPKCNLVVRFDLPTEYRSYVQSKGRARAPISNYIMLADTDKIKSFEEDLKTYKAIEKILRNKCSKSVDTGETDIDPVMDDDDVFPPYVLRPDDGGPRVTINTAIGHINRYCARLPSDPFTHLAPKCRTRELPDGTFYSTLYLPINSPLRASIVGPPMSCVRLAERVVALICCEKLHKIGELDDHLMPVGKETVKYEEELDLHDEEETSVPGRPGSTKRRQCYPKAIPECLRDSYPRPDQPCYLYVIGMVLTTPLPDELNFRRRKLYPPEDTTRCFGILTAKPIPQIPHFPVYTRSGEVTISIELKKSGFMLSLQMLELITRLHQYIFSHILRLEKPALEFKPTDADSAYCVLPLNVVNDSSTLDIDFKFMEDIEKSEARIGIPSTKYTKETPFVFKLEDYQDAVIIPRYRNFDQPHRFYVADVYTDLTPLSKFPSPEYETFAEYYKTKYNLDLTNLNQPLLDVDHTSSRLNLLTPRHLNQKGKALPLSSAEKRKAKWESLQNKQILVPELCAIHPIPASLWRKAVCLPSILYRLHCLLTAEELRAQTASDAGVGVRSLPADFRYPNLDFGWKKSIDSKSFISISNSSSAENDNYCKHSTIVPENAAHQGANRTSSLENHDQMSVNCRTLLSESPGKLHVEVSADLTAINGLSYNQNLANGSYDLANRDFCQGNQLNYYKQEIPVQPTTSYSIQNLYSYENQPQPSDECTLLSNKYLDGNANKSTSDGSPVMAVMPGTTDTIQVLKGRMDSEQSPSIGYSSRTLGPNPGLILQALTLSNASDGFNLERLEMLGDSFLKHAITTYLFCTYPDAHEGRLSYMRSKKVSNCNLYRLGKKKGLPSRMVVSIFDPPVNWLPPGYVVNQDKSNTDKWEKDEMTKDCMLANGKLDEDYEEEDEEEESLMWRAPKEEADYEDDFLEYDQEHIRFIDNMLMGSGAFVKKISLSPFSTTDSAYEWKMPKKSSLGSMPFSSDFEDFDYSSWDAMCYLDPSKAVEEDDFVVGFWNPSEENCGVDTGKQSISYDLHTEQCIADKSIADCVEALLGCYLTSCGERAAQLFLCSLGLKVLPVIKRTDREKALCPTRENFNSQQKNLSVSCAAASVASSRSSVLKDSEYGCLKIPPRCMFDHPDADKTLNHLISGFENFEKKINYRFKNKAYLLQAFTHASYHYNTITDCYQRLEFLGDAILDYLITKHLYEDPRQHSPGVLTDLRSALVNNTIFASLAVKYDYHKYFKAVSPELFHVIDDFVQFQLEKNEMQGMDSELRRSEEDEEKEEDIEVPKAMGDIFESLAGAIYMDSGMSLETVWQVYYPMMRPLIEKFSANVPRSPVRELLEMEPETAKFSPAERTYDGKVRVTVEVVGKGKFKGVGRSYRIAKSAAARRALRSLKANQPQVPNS
# The depositor's hits bear a star. Many of the other results were omitted from the sample, so hits are more common in it than they were.
SMILES,Dicer processing
Cc1ccc(-c2nnn(CC(=O)C(C)(C)C)n2)cc1Cl,0.26
CC(=O)C1C(=O)CC(c2ccc(Cl)cc2)CC1=O (stereo not given),4.14
O=S(=O)(c1ccccc1)N1CCSC1c1ccc(Br)cc1 (stereo not given),0.54
Cc1cc(SCC2=NNC(=O)/C2=C/N(C)C)c(Cl)cc1Cl,-3.15
O=[N+]([O-])c1cc(C(F)(F)F)c(Sc2ccccn2)cc1Sc1ccccn1,1.2
Cn1c(Cl)c[n+](C)c1C(O)c1ccccc1 (stereo not given),0.54
Cc1ccc(C(=O)CC2(O)C(=O)N(Cc3ccccc3)c3ccc(Cl)cc32)cc1 (stereo not given),0.64
Brc1ccc(-c2csc(Nc3ccncc3)n2)cc1,31.9
Cc1csc2ncnc(Sc3ccccc3NC(=O)c3cc(Cl)cc(Cl)c3)c12,-4.47
O=C1CSC2(C(=O)Nc3ccccc32)N1c1ccccc1 (stereo not given),-0.52
C#CCSc1nc(C(OC)OC)cc(=O)[nH]1,0.44
CCC1SC2=NC(C)=C(C(=O)OC)C(c3ccc(OC(C)=O)c(OC)c3)N2C1=O (stereo not given),0.53
CC(C)c1ccc(C(=O)CC2(O)C(=O)Nc3ccccc32)cc1 (stereo not given),-1.43
Fc1cccc(CN2CCN(Cc3ccco3)CC2)c1,3.48*
CCOC(=O)c1cc(C)n(Cc2c(Cl)cccc2Cl)n1,-0.67
CCOc1cc(C2c3c(oc4ccccc4c3=O)C(=O)N2c2ccccn2)ccc1O (stereo not given),2.7
O=c1oc2ccccc2n1-c1nc2ccccc2o1,5.63*
O=C(CC1(O)C(=O)N(CCc2ccccc2)c2ccc(Br)cc21)c1ccncc1 (stereo not given),3.65*
CCCCCNc1ncnc2c1sc1nc(N3CCOCC3)c3c(c12)CC(C)(C)OC3,1.57
Cc1nnc(SCC#CCOC(=O)c2ccc(Br)cc2)s1,-0.23
CCn1c(Cc2ccccc2)nc2ccccc21,-0.64
O=C(CC1(O)C(=O)N(Cc2ccccc2)c2ccc(Br)cc21)c1cccnc1 (stereo not given),2.6
CCOC(=O)c1sc2ccc(NS(=O)(=O)c3ccc(C)cc3)cc2c1C,0.69
C/C(=N\NC1=NCCN1)c1ccc(C)cc1,-0.13
CCC(c1ccccc1)c1nnc(N)s1 (stereo not given),4.21*
SMILES,Dicer processing
O=C1CC(c2cccs2)Cc2c1cnc1[nH]n(-c3ccccc3)c(=O)c21 (stereo not given),0.14
COc1cc(C(=O)c2cc(Cl)ccc2N)ccc1O,3.8*
CCOC(=O)c1c(NC(=O)c2cc3ccccc3c(=O)o2)sc(C)c1C,0
CCOc1ccc(C(=O)CC2(O)C(=O)N(CCc3ccccc3)c3ccc(Br)cc32)cc1 (stereo not given),1.76
Cn1c(-c2ccccc2)cnc1NCc1cc(Cl)ccc1O,1.53
CN(C(=O)CSc1cc(Cl)ccc1Cl)c1ccc(F)cc1F,-0.09
CCc1cccc(C)c1N1C(=O)c2cccnc2C1=O,1.3
CC(C)C(N)C(O)(c1ccccc1)c1ccccc1 (stereo not given),3.85*
OC(CN1C=CC(C(F)(F)F)=NCC1)C(F)(F)F (stereo not given),-0.59
O=C(Cn1cnc([N+](=O)[O-])n1)Nc1ccc(Cl)cc1,4.35*
O=S(=O)(c1ccc2ccccc2c1)N1CCCCC1,1.16
O=C(Cn1c(NCCO)nc2ccccc21)c1cccc2ccccc12,4.25*
O=S(=O)(c1ccc2ccccc2c1)N1CCc2ccccc2C1,2.17
O=C1/C(=C/c2c(F)cccc2Cl)COc2ccc(F)cc21,0.92
CCOC(=O)NC(NC(C)c1ccccc1)(C(F)(F)F)C(F)(F)F (stereo not given),-0.53
CCCCCC(C)n1[nH]c(=O)c2c(C)cc(=O)[nH]c21 (stereo not given),-5.06
NC1=Nc2cccc3cccc(c23)N1,25.8*
CN(C)CCN1C(=O)C(=O)c2ccccc21,-1.5
O=C(O)C(Cc1ccccc1)N1C(=O)C2CCCCC2C1=O (stereo not given),1.66
COc1ccccc1OCc1nc(-c2ccc(Cl)cc2)no1,0.24
O=C1CCc2cc(-c3csc(/N=C/NO)n3)ccc2N1,-0.07
c1ccc(Cn2c(NCc3cccs3)nc3ccccc32)cc1,3.01*
COc1ccc(OC)c(S(=O)(=O)N2CCN(C)CC2)c1,-1.19

# Assay outcomes deposited in PubChem by Center for Chemical Genomics, University of Michigan.
